The source of these data is PubChem BioAssay (NCATS).

Results filed as inconclusive are left out. Activity calls are given as the source filed them. Calls come from the whole dose curve; as a rule, active = well fitted inhibition curve with a large enough effect; inconclusive = small, poorly fitted or top-dose-only effect, or effect the other way; inactive = flat fitted curve, though single readings scatter.

A short description of the experiment: qHTS for Inhibitors of Plasmodium falciparum (CP250) proliferation (AID 504320). The note with it: P. falciparum CP250 in erythrocytes, SYBR Green DNA, 72 h; series mostly up to 6.7 µM. The text has this:
Plasmodium falciparum is a virulent malarial parasite that kills 1-2 million people worldwide each year. Malaria not only inflicts tremendous suffering and morbidity on the human population, but has dramatically influenced the course of civilization with profound sociological and economic implications (Shah, S. 2010). Transmitted by mosquitoes, the sporozoite form of the parasite enters the blood stream to infect hepatocytes, where they become merozoites that infect red blood cells (erythrocytes). Within erythrocytes, merozoites begin a […] cycle of growth and division, after which the parasite is released to infect new red blood cells. Gametocytes, which form within erythrocytes as well, circulate in the bloodstream and are ingested by the mosquito, thereby completing the life cycle (see CDC website). To profile malarial lines for differential chemical responses and to identify inhibitors of malarial growth, an assay that measures P. falciparum growth and replication within erythrocytes was employed. This assay uses a DNA binding fluorescent dye (SYBR Green) to detect parasite DNA following cell lysis. Because mature erythrocytes lack DNA, only Plasmodium-derived DNA is detected. The P. falciparum line cp250, derived from a malarial isolate from Cambodia, (Mu, J., et al. 2010) was added to the panel of lines, Dd2, HB3, 7G8 and GB4 in this study. Laboratory of Assay Development and Screening Technology [ADST] and NIH Chemical Genomics Center [NCGC] Boston University, Chemistry Department, Center for Chemical Methodology and Library Development [CMLD-BU] NIH National Institute of Allergy and Infectious Diseases [NIAID]
ADST Assay Protocol Summary: The 1536-well SYBR Green viability assay was based on the method of Bennett et al (2004) and described previously in 1536-well format (Yuan J., et al. 2009). For screening 3 ul culture medium was dispensed into 1536 well black clear bottom plates (Aurora Biotechnologies) using a Multidrop Combi (Thermo Fisher Scientific Inc.), 23 nL compounds in DMSO were added by a pin transfer (Cleveland, P.H. and Koutz, P.J, 2005) using a pin tool-based delivery system (Kalypsys), and 5 ul of erythrocytes infected with P. falciparum one of five lines (cp250, Dd2, HB3, 7G8 or GB4, 0.3% parasitemia, 2.5% hematocrit final concentration) were added. The plates were incubated at 37C in a humidified incubator in 5% CO2 for 72 h, and 2 ul lysis buffer (20 mM Tris HCl, 10 mM EDTA, 0.16% saponin, 1.6% triton X, 10X SYBR Green I (supplied as 10,000X final concentration by Invitrogen) was added to each well. The plates were mixed for 25 sec with gentle shaking and incubated overnight at room temperature in the dark. The following morning, fluorescence intensity at 485(14) nm excitation and 535(25) nm emission wavelengths was measured on an EnVision (Perkin Elmer) plate reader. Plate reads were normalized relative to the control inhibitor (0.29 uM artemisinin) and vehicle (DMSO) wells present on each plate and then corrected by an algorithm using vehicle-only control plates at the beginning and end of the compound plate stack. References Shah, S. (2010). The Fever: how malaria has ruled humankind for 500,000 years. New York, Sarah Crichton Books. CDC web site, http://www.cdc.gov/malaria/about/biology/index.html Mu, J., Myers, R.A., Jiang, H., Liu, S., Ricklefs, S., Waisberg, M., Chotivanich, K., Wilairatana, P., Krudsood, S., White, N.J., et Plasmodium falciparum genome-wide scans for positive selection, recombination hot spots and resistance to antimalarial drugs Nature Genetics 2010, 42, pp 268-271 Bennett TN, Paguio, M., Gligorijevic, B., Seudieu, C., Kosar, A. D., Davidson, E., and Roepe, P. D. Novel, rapid, and inexpensive cell-based quantification of antimalarial drug efficacy Antimicrobial Agents Chemother. 2004, 48(5): pp 1807-10 Yuan J, Johnson RL, Huang RL, Wichterman J, Jiang HY, Hayton K, Fidock DA, Wellems TE, Inglese J, Austin CP, Su XZ. […]
On the technique in general: Quantitative high-throughput screening tests each substance at several concentrations.
Take `COC(=O)C1=C2CCCO[C@H]2[C@@H]2[C@@H](C)[C@H](OC)c3ccccc3[C@@H]12`: the result was inactive. Regarding `COC(=O)[C@]12C[C@@H]3CCN(C(=O)N[C@@H]1c1ccccc1)[C@@]32C`, the compound was classed as inactive. In the case of `CCOC(=O)[C@]12C[C@@H]3OCCN(C(=O)N[C@@H]1c1ccccc1)[C@@H]32`, the result was inactive.

Consider `CCC[C@]12CCN3C(=O)N[C@@H](c4ccccc4)[C@](C(=O)OCC)(C1)[C@H]32`, for which the outcome was inactive. In the case of `COC(=O)C12CC3=CCC4C(=O)N(c5ccccc5)C(=O)C4C3Cc3ccccc3[C@H]1CNC2=O` (stereo partly specified), the result was inactive.

As for `C=C1[C@@H]2CCN3C(=O)N[C@@H](c4ccccc4)[C@@]1(C(=O)OCC)C23` (stereo partly specified), the compound was classed as inactive. In the case of `COC(=O)[C@@]1(C=C2c3ccccc3[C@@H](OC)[C@@H]2C)[C@@H]2Oc3ccccc3[C@@H]21`, the call was inactive.

As for `COC(=O)C1(C)C2CC(C)C(c3ccccc32)N1C(=O)C(F)(F)F` (stereo unspecified), the call was inactive. Then `COC(=O)C1=C2CCO[C@@H]2[C@H]2[C@@H](C)[C@H](OC)c3ccccc3[C@H]12`, with “inactive”; and `CCOC(=O)[C@]12C[C@]3(OC)CCN(C(=O)N[C@@H]1c1ccccc1)[C@@H]32`, with “inactive”. Then `COC(=O)C1C2CC(C)C(c3ccccc32)N1C(=O)C(F)(F)F` (stereo unspecified), with “inactive”. Then `COC(=O)C1c2c(n(C)c3ccccc23)[C@H]2[C@@H](C)[C@H](OC)c3ccccc3[C@@H]12` (stereo partly specified), with “inactive”; and `CC(=O)[C@]12C[C@@H]3CCN(C(=O)N[C@@H]1c1ccccc1)[C@@]32C`, with “inactive”. As for `COC(=O)[C@@]1(C=C2c3ccc(F)cc3[C@@H](OC)[C@@H]2C)[C@@H]2Oc3ccccc3[C@@H]21`, the call was inactive.

On to `CCOC(=O)[C@]12C[C@]3(C)CCN(C(=O)N[C@@H]1c1ccccc1)[C@@H]32`, for which the call was inactive. For `CC(=O)[C@]12C[C@]3(C)CCCN(C(=O)N[C@@H]1c1ccccc1)C32` (stereo partly specified), the compound was called inactive. To `COC(=O)C1=NN=C(C(=O)OC)[C@@]2(C)c3ccccc3NC12` (stereo partly specified) belongs “inactive”; to `COC(=O)[C@@H]1[C@@H](c2ccccc2)[C@H]2C(=O)c3c(OC)cc(OC)cc3O[C@@]12c1ccc(OC)cc1`, “inactive”; to `COC(=O)C1=C2CCO[C@H]2[C@@H]2[C@@H](C)[C@H](OC)c3ccccc3[C@@H]12`, “inactive”. To `C=C(C)C(=O)CP(=O)(OCC)OCC` belongs “inactive”; to `COC(=O)C1=C[C@H]([C@@H](C)[C@H](OC)c2ccccc2Br)[C@H]2[C@H]1c1ccccc1N2C`, “inactive”. Then `CCOC(=O)[C@]12C[C@]3(C)CCCN(C(=O)N[C@@H]1c1ccccc1)[C@@H]32`, with “inactive”; and `CC(=O)[C@]12C[C@@H]3CCCN(C(=O)N[C@@H]1c1ccccc1)[C@@H]32`, with “inactive”; and `COC(=O)[C@@]12Cc3ccccc3[C@H]1C[C@H](C)[C@@H](C)N2C(=O)C(F)(F)F`, with “inactive”. For `CCOC(=O)[C@]12C[C@@H]3CCN(C(=O)N(C(C)=O)[C@@H]1c1ccccc1)[C@@H]32`, the call was inactive. To `CCOC(=O)[C@@]12[C@@H]3[C@@H](CCN3C(=O)N[C@H]1c1ccccc1)C2(C)C` belongs “inactive”. Then `COC(=O)[C@@]1(C=C[C@@H](C)[C@H](OC)c2ccccc2Br)[C@@H]2Oc3ccccc3[C@@H]21`, with “inactive”; and `CC(=O)[C@]12[C@H](c3ccccc3)[C@@H]3CCN(C(=O)N[C@H]1c1ccccc1)[C@@]32C`, with “inactive”.

As for `CO[C@@H]1c2ccccc2[C@H]2C(C(=O)O)c3c(n(C)c4ccccc34)[C@H]2[C@H]1C` (stereo partly specified), the outcome was inactive. Then `CC(=O)[C@@]12C3[C@@H](CCN3C(=O)N[C@H]1c1ccccc1)[C@H]2c1ccccc1` (stereo partly specified), with “inactive”; and `CCOC(=O)[C@@]12C3[C@@H](CCN3C(=O)N[C@@H]1c1ccccc1)[C@@H]2C` (stereo partly specified), with “inactive”.
